DT40 TDP1 no CPT: qHTS for Inhibitors of human tyrosyl-DNA phosphodiesterase 1 (TDP1): qHTS in cells in absence of CPT; DT40 Tdp1-/- hTDP1 cells, no CPT, ATP luminescence, 48 h; Potency, µM (series often up to 46.2 µM), without a hit: at the top dose activity change, negative = growth inhibition, most hits filed as inhibitors; hit rate 15% among 420,000; AID 686978, 2013; note: potency is the fitted concentration of half-maximal effect; % is set by controls: 0 for no effect and ±100 for the full control effect; nearly all actives have a fitted effect of over 55% in size
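Luminescent ATP content (CellTiter-Glo) served as the growth readout. Knockout chicken DT40 cells expressing human TDP1 were exposed to compounds without camptothecin for a minimum 48 hr at 37 °C.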
IL-1B inflam inh: inhibitors of inflammasome signaling (IL-1 beta secretion) | activity change, % at 57.5 µM | AID 743279 | THP-1 LPS/ATP IL-1B secretion, AlphaLISA, 16 h; stronger effect = lower value | hit rate 4.7% among 360,000; in the data active = activity change below about -50%; inconclusive = mostly about -30% to -49%; note: % is set by controls: 0 for no effect and ±100 for the full control effect
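Secreted IL-1B measured by AlphaLISA bead assay after 16 h compound exposure of THP-1 cells; compounds (final up to 57.5 uM) added 1 h before LPS (250 ng/mL) and ATP (1.25 mM) stimulation; lower signal means less secretion.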
TDP1 block: inhibitors of human tyrosyl-DNA phosphodiesterase TDP1. hit rate 0.28% among 350,000. Q9NUW8. Potency, µM (highest dose often 130 µM), for the others: at the top dose activity change, negative = inhibition, most hits filed as inhibitors. recombinant TDP1, AlphaScreen DNA substrate cleavage; note: potency is the fitted concentration of half-maximal effect; % is set by controls: 0 for no effect and ±100 for the full control effect; nearly all actives have a fitted effect of over 40% in size
Target sequence (Q9NUW8 whole entry, looked up): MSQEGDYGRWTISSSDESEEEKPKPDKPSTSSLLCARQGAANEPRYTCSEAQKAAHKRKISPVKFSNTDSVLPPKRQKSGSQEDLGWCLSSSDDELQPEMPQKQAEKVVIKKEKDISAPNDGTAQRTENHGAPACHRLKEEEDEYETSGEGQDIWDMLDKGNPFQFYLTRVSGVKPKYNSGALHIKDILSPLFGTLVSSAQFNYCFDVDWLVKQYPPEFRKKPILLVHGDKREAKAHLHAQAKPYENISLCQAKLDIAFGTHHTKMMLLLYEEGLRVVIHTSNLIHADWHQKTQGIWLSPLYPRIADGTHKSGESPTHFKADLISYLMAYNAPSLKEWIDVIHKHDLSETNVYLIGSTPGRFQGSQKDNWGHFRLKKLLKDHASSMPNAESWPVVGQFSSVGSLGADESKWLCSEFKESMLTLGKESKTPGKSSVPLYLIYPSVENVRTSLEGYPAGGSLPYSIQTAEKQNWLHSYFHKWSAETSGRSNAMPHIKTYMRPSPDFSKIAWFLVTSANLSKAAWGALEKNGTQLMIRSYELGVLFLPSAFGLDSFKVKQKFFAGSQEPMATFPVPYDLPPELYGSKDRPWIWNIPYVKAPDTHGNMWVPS
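Compounds were preincubated with Tdp1 (1 nM final) for 15 min at room temperature before substrate (15 nM final) started a 5 min reaction; beads (10 ug/ml final) were then added for 10 min before AlphaScreen detection.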
TDP1 cell CPT: growth inhibition of DT40 Tdp1-/-;hTDP1 cells with camptothecin (screen for TDP1 inhibitors). chicken DT40 Tdp1-/-;hTDP1 cells + 20 nM CPT, ATP luminescence, 48 h. Potency, µM (top dose mostly 46.2 µM), without a hit: at the top dose activity change, negative = growth inhibition, usual class: inhibitors. hit rate 12% among 420,000. AID 686979; note: potency is the fitted concentration of half-maximal effect; % is set by controls: 0 for no effect and ±100 for the full control effect; nearly all actives have a fitted effect of over 55% in size
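Chicken DT40 Tdp1-/- cells stably complemented with human TDP1 were seeded at 400 cells/well in medium containing 20 nM camptothecin, exposed to pin-transferred compounds, and grown at 37 °C for at least 48 hr. Viability was read as ATP luminescence.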
TGFb SMAD3 inh: blocks TGF-b signaling. HepG2 CAGA-GFP TGF-b/SMAD3 reporter, GFP fluorescence, 18 h; TGF-beta stimulated, 500 pg/mL final. AID 588855. hit rate 1.2% among 410,000. Potency, µM (top dose mostly 46.1 µM), for the others: at the highest dose activity, negative = inhibition, hits mostly inhibitors; note: potency is the fitted concentration of half-maximal effect; % is set by controls: 0 for no effect and ±100 for the full control effect; nearly all actives have a fitted effect of over 65% in size
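Read-out: total well GFP (ex488/em500-530) summed from mean per-cell fluorescence. Cells: HEPG2 CAGA-GFP, 1% FBS DMEM, 18 h at 37 degrees C with 500 pg/mL final TGF-beta. Unstimulated wells served as the full-inhibition control; stimulated DMSO wells = 0%.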
HepG2 tox: kills HepG2 cells in TGF-b inhibitor counter-screen. AID 588856. Potency, µM (doses to about 46.1 µM), for inactives: at the top dose activity change, negative = cytotoxicity, most hits filed as cytotoxic. hit rate 0.76% among 410,000. HepG2 CAGA-GFP viability, ATP luminescence, 18 h; note: potency is the fitted concentration of half-maximal effect
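HepG2 CAGA-GFP cells (1000/well, DMEM with 1% FBS) received compound, then TGF-beta at 500 pg/mL final, and were incubated 18 hours at 37 degrees C. Viability was read by CellTiter-Glo luminescence. Media-only wells were set as complete cell-killing and DMSO as no toxicity.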
The depositor's hits bear a star; ? = inconclusive; / = no result given. A selection: hits, their analogues and other compounds. The true share with any hit is near 19%. Unless noted, calls come from the whole dose curve; as a rule, active = well fitted curve in the direction sought with a large enough effect; inconclusive = small, poorly fitted or top-dose-only effect, or another doubt; inactive = no such curve, though single readings can be large; an effect the other way counts as inactive or inconclusive.

SMILES	DT40 TDP1 no CPT	IL-1B inflam inh	TDP1 block	TDP1 cell CPT	TGFb SMAD3 inh	HepG2 tox
O=S(=O)(c1ccc2ccccc2c1)N1CCN(CCO)CC1	1%	7	/	5%	0%	-16%
Cc1coc(C)c1C(=O)CC1(O)C(=O)N(CCc2ccccc2)c2ccccc21 (stereo not drawn)	?	-2	2%	?	0%	-12%
CC1CCN(C(=O)c2ccc(SCc3ccccc3F)c([N+](=O)[O-])c2)CC1	?	-60*	5%	-11%	2%	9%
C#C[C@]1(O)CC[C@H]2[C@@H]3CCC4=C(CCC(=O)C4)[C@H]3CC[C@@]21C	7.2µM*	-5	3%	?	-17%	-11%
Cc1ccc(-c2noc(CNC(=O)c3ccccc3)n2)cc1	?	/	4%	?	-4%	-4%
Cc1cccc(Nc2nnc(-c3ccc(C)c(S(=O)(=O)N4CCN(C)CC4)c3)c3ccccc23)c1	?	/	/	21µM*	?	-19%
CN(C)N1C(N)=C(C#N)C(c2ccc3c(c2)OCO3)C2=C1CCCC2=O (stereo not drawn)	-18%	-8	/	0%	1%	0%
COc1ccc(OC)c(Nc2nc(NCCC(C)C)nc(N)c2[N+](=O)[O-])c1	?	11	6%	?	8%	-1%
Cc1[nH][nH]c(=O)c1C(c1ccc(O)c(Br)c1)c1c(C)[nH][nH]c1=O	?	-73*	/	-27%	-4%	-14%
CC(C)C(NS(=O)(=O)c1ccccc1F)C(=O)OCC(=O)NCc1ccco1 (stereo not drawn)	14%	2	0%	12%	-15%	3%
CCC(=O)N1CCCc2cc(S(=O)(=O)N3CCN(c4ccccn4)CC3)ccc21	21µM*	-16	2%	?	0%	-5%
O=C(/C=C/c1ccccc1)c1cc(Br)ccc(=O)c1O	4.6µM*	-59*	/	3.7µM*	16µM*	-16%
CC1=C(C(=O)Nc2ccc(C)cc2)C(c2ccco2)NC(=O)N1 (stereo not drawn)	-10%	13	-5%	-6%	-8%	2%
Cc1ccc2ncc(C(=O)c3ccc(C)c(C)c3)c(S(=O)(=O)c3ccc(F)cc3)c2c1	9.2µM*	/	4%	8.2µM*	10%	-27%
Cc1ccccc1CN(C)C(=O)COC(=O)CSc1ccc([N+](=O)[O-])cc1	-9%	7	3%	6%	28%	1%
CC1(C)CCC[C@]2(C)C(CS(=O)c3ccccc3)=C(C=O)CC[C@@H]12 (stereo partly drawn)	21µM*	?	/	?	?	-47%
CN1CCc2c(OCC(=O)N3N=C(c4cccs4)CC3c3ccc(F)cc3)cccc2C1=O (stereo not drawn)	29µM*	-67*	-1%	12µM*	?	-62%
CC1CCc2nn(CC(=O)Nc3cccc(C(F)(F)F)c3)c(=O)cc2C1 (stereo not drawn)	?	/	-1%	?	-19%	-15%
CCOC(=O)N1CCN(S(=O)(=O)c2ccc(C(=O)N(CCCN(C)C)c3nc4ccc(CC)cc4s3)cc2)CC1	?	-62*	9%	?	0%	-13%
O=C(CN1CCN(S(=O)(=O)c2ccc(Br)cc2)CC1)c1ccc(O)c(O)c1	7.3µM*	3	4%	18µM*	1%	-4%
O=C(CN1C(=O)C2(SCC(=O)N2c2cccc(F)c2)c2ccccc21)NCCc1ccccc1 (stereo not drawn)	23µM*	/	2%	-29%	-16%	-27%
NS(=O)(=O)c1ccc(N=Nc2cc3ccccc3c(C(=O)O)c2O)cc1	1.1µM*	/	/	0.4µM*	?	5%
CCOc1ccc(NC(=O)CN(C)C(=O)CSCc2ccc(C)cc2)cc1OCC	?	-7	/	?	18%	5µM*
COc1ccccc1OC(C)C(=O)Nc1cccc(-c2nc3ccccc3o2)c1 (stereo not drawn)	21µM*	/	/	?	61%	-23%
C=CCOc1c(Cl)cc(CNc2ccc(C)c(Cl)c2)cc1OC	/	/	-1%	/	/	/
SMILES	DT40 TDP1 no CPT	IL-1B inflam inh	TDP1 block	TDP1 cell CPT	TGFb SMAD3 inh	HepG2 tox
c1ccc2c(c1)-c1nc3ccccc3cc1C2N1CCOCC1 (stereo not drawn)	?	-24	/	?	0%	-35%
CCc1ccc(-n2c(N3CCN(c4cccc(C)c4C)CC3)nc3ccccc3c2=O)cc1	?	/	0%	?	2%	0%
CCOc1ccc(N(Cc2cc3cc(OC)ccc3[nH]c2=O)C(=O)C2CCCO2)cc1 (stereo not drawn)	18µM*	-11	5%	?	3%	66%
CCNCC(=O)N1c2ccccc2CCc2ccc(NC(=O)OC(C)C)cc21	16µM*	-66*	/	?	?	-34%
Cn1c(=O)n(C)c2cc(N3CCOCC3)c(NC(=O)c3c(F)cccc3F)cc21	-28%	/	8%	?	4%	1%
O=C(CNC(=O)c1cccc(F)c1)N/N=C/c1cc(Br)ccc1OC(=O)/C=C/c1ccco1	3.7µM*	191	0%	7.3µM*	?	-26%
O=[N+]([O-])c1cc([N+](=O)[O-])c2oc(-c3ccccc3)c(Br)c2c1O	8.2µM*	15	/	?	?	-43%
COc1ccc(OC)c(C(=O)CN2CCN(S(=O)(=O)c3ccc(Br)cc3)CC2)c1	-18%	-12	0%	-11%	0%	-30%
COc1ccc(-n2ccnc(NCCc3ccc(S(N)(=O)=O)cc3)c2=O)cc1Cl	?	/	3%	-27%	-27%	-14%
COc1cccc(C(=O)Nc2ccc3[nH]ncc3c2)c1	-29%	-57*	/	-5%	-12%	-19%

Source: PubChem BioAssay (National Center for Advancing Translational Sciences (NCATS))
